# The supplement of paper PMC11417369
# Over roughly 25,000 sequences, “ln(normalized median fluorescence intensity)” has its median near 9.7; the highest 2% begin near 11. This is one part of a sample in which the highest values are shown more often than they occur.
# Test system: PfAP2-HC AP2 domain (GST-tagged)
# Test: gcPBM binding intensity (ln(normalized median fluorescence intensity)); higher = stronger DNA binding
# Summary of the method: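 Using an Agilent 4 × 180k array, primer-extended double-stranded 36-bp intergenic genomic probes and negative controls were exposed for 1 h to GST-fused P. falciparum DNA-binding domains expressed in E. coli. Binding was carried out in 1× PBS with 1% milk, 0.2 mg/ml BSA, 0.5% salmon testes DNA and 0.03% Triton X-100, and protein was detected with Alexa488 anti-GST antibody and a 488 nm scan. Binding intensity is the highest Masliner-normalised natural-log median intensity across replicate spots of either probe orientation.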
row,Sequence,gcPBM binding intensity (ln)
1,AAATTTGGCAGACACACACACACACGCACACGCACA [CACACA_site6423],11.5
2,TACATATACAGACACACACACACACCCCCACAAAAA [CACACA_site495],10.8
3,ATTGTCAAAACACGCACACACATATACATAATAACA [CACACA_site1742],11.1
4,AAAGGATACAGACACACACACACATATATATATATA [CACACA_site906],10.8
5,TGTACAAATATGTTGAAAATAAAATTTCAATATATT [XGTACX_negctrl_site13],9.32
6,ACAATTTACACTTAAACACACAAAAAAAAGTTATAT [CACACA_site7056],9.98
7,ATTCATTCATATGTTACACACACACGCCCACATAAA [CACACA_site7513],10.6
8,ATTATTTAAAAAAAATGTACATAATAAATATGAACG [XGTACX_site4010],9.58
9,GAATAATATGGACATACACACATATACATACATATA [CACACA_site2114],10.1
10,GTAATACACAGACACACACACATACACATATTTATA [CACACA_site7313],10.5
11,TTATAAATGAATAAATGTACAAAATATATATATATA [XGTACX_site8829],9.66
12,TATTTTTCTTTTTAAAAATATATCACATGAACATTA [XGTACX_negctrl_site183],9.39
13,AATATTTTGAACAACAGTACTCTTTCTTTCTTTCTT [XGTACX_site7212],9.51
14,TATATATATATATATGCATGTACATATATTTGTTAT [TGCATGCA_site379],10.4
15,GTGGTTATATATTAAGTGCATATTATAATTTTAAAC,9.52
16,AACAAAAATGAAAAAACACACATAACATATATAAAT [CACACA_site740],10.1
17,ACAAAGTTTATAGAACGTACATACTTACACATATTT [XGTACX_site556],9.73
18,TTGGATTTTCCATAATGTACACATAAAAGTGTTACA [XGTACX_site4544],9.4
19,ACTTGTAAGAAACACACACACACACCCATATATATA [CACACA_site796],11.5
20,ATAGAAACATATTGACGTACAGTATAATAATACAGT [XGTACX_site197],9.91
21,TTAAAAATAAAAAATACACACTCTAGTCCATGTAAC [CACACA_site3640],10.1
22,TATACATACATACATACACACACACCGATATATACA [CACACA_site8184],10.8
23,AAAAAAAAAAAAAACACACACAACACCCATACCTTA [CACACA_site3621],11.2

row,Sequence,gcPBM binding intensity (ln)
1,ACATATATATTTATATGTACATATATTTATATATAT [XGTACX_site7469],9.64
2,GTTGTTATATAAAATTGTACATAAAAAACAAAATAT [XGTACX_site5313],9.66
3,TTCATATATTTTAAAGCATGCATTCATCTTATAGTT [TGCATGCA_site800],9.71
4,TATAGCAAAAAATTTACACACATGTTTTTTCTATAC [CACACA_site325],9.9
5,AAAAAAATTAAACACACACACACATATATATATATA [CACACA_site4718],11.5
6,TATATTTCAGGGGGGAGTACAAATTTTTTTATATAA [XGTACX_site1600],10
7,CACAGACACGGACACACACACACAAAAAAAAAAAGA [CACACA_site4436],11.3
8,AGAGAGAAAGCTATAACATGCAACAATTTTTAGAAA [TGCATGCA_site95],9.63
9,ATTAAATGATCAAGGTGTACATTAACAAGAACTATA [XGTACX_site7022],9.72
10,AAAAAAAACAGACACACACACACATATACATACATA [CACACA_site2665],11.5
11,TATATCAAAATACATACACACATTTGTATATACATT [CACACA_site2696],10
12,TATCAAAATTAGTATACACACAAAATTAATCAAATA [CACACA_site7117],9.86
13,TTATTTATTTATTATAGTTCACTTGAAAATACAAGA [CACACA_negctrl_site1480],9.38
14,AATAATACAAAAGTTCAACAAAAAAAAAAAAAAAAT [CACACA_negctrl_site952],9.75
15,TATAAATACAGATACACACACACACCGATATATATA [CACACA_site5271],10.4
16,CACCCACCCACATACACACACATACACATATATATA [CACACA_site1722],10.3
17,TTATTTTACTTTTATGCAACTAAAAATATTGCTATA [XGTACX_negctrl_site277],9.6
18,CTCCATATGAAACACACACACAAATGAAAAAAATAT [CACACA_site3018],11
19,AATATAAACAAACACACACACATATATATATATATT [CACACA_site5592],10.3
20,TGTATGATAACTATAGTGCATTTGGTAATTTTTCCA,9.51
21,TCACAAATGTATTATACACACAAGTTTTCTTTAATA [CACACA_site4107],9.71
22,ACTTACCCATTTATTACACACATAAAGGAAAATTTT [CACACA_site4873],9.88
23,TATACACCCAGACACACACACACACCCAAAAAAAAA [CACACA_site497],10.9

row,Sequence,gcPBM binding intensity (ln)
1,TAAAAAATAAAATAATGTACATATGAATTATATATT [XGTACX_site8398],9.68
2,CTATTTCATGGACACACACACACAAACAAACATATA [CACACA_site4696],11.1
3,AGGAAGGAAATAAATCAACACACATATATTATATAT [CACACA_site8678],9.87
4,AACAAAATAAGACACACACACAAATGTACCTATATA [CACACA_site7189],10.4
5,TAACCATACATACATACACACACACCCACATATATA [CACACA_site8951],10.3
6,AATAACCACCAACACACACACATATATATATATATA [CACACA_site3540],10.2
7,TATTAATTTTTTTTTTTTTTTTTTTTTTTTTTTTTT [CACACA_negctrl_site1329],9.26
8,TAAATATATATATATAGTACAATATAATTATGATAT [XGTACX_site258],9.75
9,CACAGACACGGACACACACACATATATAATATATAT [CACACA_site4495],10.8
10,AGCTGAAAAAAAAGCTTGCACACGTATTTGCTTTAT [CACACA_site1512],9.81
11,GATATGGAATATATGTGTACATATATATATATTATA [XGTACX_site1724],9.77
12,ATTTTATTTTTTAAAGGTACAGTTACAGCTTATATA [XGTACX_site7513],9.51
13,ATATATGGGGCGCAGGAAAAGAGTTTTGGAAATAAA [CACACA_negctrl_site1265],9.63
14,AATACACCCAGACACACACACAAAAAAAAAAAAAAA [CACACA_site513],10.1
15,TAACAATATCTAGATACACACACATATCTCTCAATC [CACACA_site8122],10.4
16,ACACAAAAAATAAAAATATATATATATTATATATAT [CACACA_negctrl_site1489],9.75
17,ATCAAATAATAGCAAACACACAAAAAATAAAAAAAA [CACACA_site4146],9.93
18,AAATAAATAAAAAACACACACAAATAAATAAATATA [CACACA_site2249],10.7
19,CAAATACACGGACACACACACACAAAAAAAAAAAAA [CACACA_site6385],11
20,CACTTAAAAAGCTAACGTACAAATACACATATATAA [XGTACX_site1851],9.66
21,CATACATACATACATACACACATACATATGTATTTA [CACACA_site5384],9.99
22,TTTATTTATTTATTCTTATTTTTTTTTTTTTTTACT [CACACA_negctrl_site257],9.49
23,AAAGCACCCAGGCACACACACAAAGGAAAAGAAAAA [CACACA_site232],11

row,Sequence,gcPBM binding intensity (ln)
1,TCCTTATTACTTTTTTAAGTCGTAATGAAAGAAAAA [CACACA_negctrl_site1497],9.15
2,ATAAGCATCTTTTGTGTGCACATAACAAAAAAAAAA,9.85
3,CATATACATAAACACACACACACATAAATAAATATA [CACACA_site4864],10.6
4,TAAAAAAAAAAAAAAACACACATATAAATATTTATA [CACACA_site6702],9.61
5,TCATTTCACGGACACACACACACAATATATTTCCTT [CACACA_site6023],10.9
6,TTAAATAAAAAAATAACACACATATAAATCTATATG [CACACA_site7482],9.75
7,AAAAAAAAAAGACACACACACATATAAATATAAATA [CACACA_site6899],11.5
8,TTAGGACAAAAAAAAATAAAAATAAAATAAAATAAT [CACACA_negctrl_site1613],9.61
9,TATAGATACATATACACACACACACCGACATATATA [CACACA_site9138],10.8
10,TTTTTTTTTTTTTTTTTTTGATTCTTATAAAAATTT [GTGCAC_negctrl_site240],8.56
11,GACACCCATAAATATACACACGCACAACACAAAATA [CACACA_site8944],9.98
12,AAAAGATAATTATGCACACACACACCCCCACCCAAC [CACACA_site2570],10.9
13,CATATAAAAATATGCACACACAGGAATACAAACATA [CACACA_site684],10.3
14,ACGCACGAAATAAATACATGCATATTGTAAAAATTA [TGCATGCA_site310],9.48
15,CCAATTCAAATATGCACACAAATTTGAAAACGATTA [CACACA_site3607],9.71
16,TAAATATATGCATATACACACAACAAAAAAATATAT [CACACA_site2341],10.1
17,GGACTTTATAAAAATGGTACACGCAATTCTATAATC [XGTACX_site6515],9.61
18,CACAAAGACACAAACACACACACACCCACATACATA [CACACA_site452],10.5
19,AAAAATAATGCACATATATATAATATGTATATGTAT [CACACA_negctrl_site443],9.75
20,GTAAAAATAAAAACTGGTACACAAGTTGTTATAAAA [XGTACX_site502],9.76
